CBX7 AlphaScr: inhibitors of human CBX7 binding to H3K27me3 peptide | AlphaScreen His6-CBX7 / biotin-H3K27me3 peptide binding; active compounds read low | hit rate 1.1% among 66,000 | normalised signal (fraction of DMSO) (concentration not given with the values) | AID 1224903; in the data active = normalised signal below about 0.5
Target sequence (O95931 whole entry, looked up): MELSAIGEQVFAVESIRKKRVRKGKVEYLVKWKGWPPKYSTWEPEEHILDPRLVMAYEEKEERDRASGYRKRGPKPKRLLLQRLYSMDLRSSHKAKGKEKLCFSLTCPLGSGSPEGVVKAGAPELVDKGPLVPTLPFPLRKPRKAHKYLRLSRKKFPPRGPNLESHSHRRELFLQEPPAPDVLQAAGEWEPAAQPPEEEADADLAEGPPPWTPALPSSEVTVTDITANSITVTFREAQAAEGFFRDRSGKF
Numbers stand for hits; n = inactive. The entries come from a sample that favours hits as a whole.

SMILES | CBX7 AlphaScr
Cc1c(NC(=O)c2ncn[nH]2)cccc1-c1nc2cc(Cl)ccc2o1 | 0.12
Cc1ccc(C(=O)Nc2cccc(-c3nc4ncccc4o3)c2C)cc1 | n
CCOc1ccc2nc(N3CCCC(C(=O)N4CCN(c5ccccc5)CC4)C3)sc2c1 (stereo not drawn) | n
NC(=O)c1ccc(-c2ncc(-c3ccccc3)o2)cc1 | 0.424
Cc1ccc2c(Cl)c(-c3nnc(-c4ccc(C(C)C)cc4)o3)sc2c1 | n
Cc1ccc(-c2nc3cnccn3c2Nc2ccc(C(C)C)cc2)cc1 | n
COc1ccc(CN2C(=O)c3cccnc3C2Nc2cc(Cl)ccc2OC)cc1 (stereo not drawn) | 0.00532
O=C(CSc1nc(-c2ccc3c(c2)OCO3)cn1-c1ccc(F)cc1)Nc1cccc(F)c1 | n
Cc1ccc(CNC(=O)c2ccc3c(c2)N(Cc2ccccc2Cl)C(=O)c2ccccc2S3)cc1 | n
COc1cc(NC(=O)Cn2cc(S(=O)(=O)c3ccccc3)c(=O)c3cc(C)ccc32)cc(OC)c1 | n
CCOc1ccc(C(=O)Nc2c(C(=O)c3ccc(Br)cc3)oc3ccccc23)cc1 | n
O=C(O)C1Cc2c([nH]c3ccccc23)C(c2cccc(C(F)(F)F)c2)N1 (stereo not drawn) | n
Cc1cccc(-n2ncc3c(NCCCN(C)C)ncnc32)c1 | n
Cc1ccc2oc(-c3cccc(NC(=O)c4ccccc4Cl)c3)nc2c1 | n
CCc1ccc(C2Nc3ccccc3NC3=C2C(=O)CC(c2ccccc2)C3)cc1 (stereo not drawn) | n
CCOC(=O)c1oc2ccccc2c1NC(=O)c1ccc(S(=O)(=O)N(C)Cc2ccccc2)cc1 | n
COc1ccc(-c2noc(CCC(=O)NCCCOC(C)C)n2)cc1 | n
COCc1nnc(NC(=O)c2ccc(S(=O)(=O)N3CCOCC3)cc2)o1 | n
COc1ccc(-c2n[nH]c(C)c2-c2ccc(F)cc2)c(O)c1 | n
Cc1cccc(C)c1Nc1c(-c2ccsc2)nc2ccccn12 | n
CC(=O)Nc1ccc(Nc2cc(C)nc3nnnn23)cc1 | n
CC(NC(=O)c1cc(-c2ccco2)on1)c1ccccc1 (stereo not drawn) | n
CCn1c2c(c3cc(C4CCCCC4)ccc31)CCCC2O (stereo not drawn) | 0.47
O=C1Nc2ccccc2SC(c2ccccc2)C1O (stereo not drawn) | 0.19
N#Cc1nc(COc2ccccc2)oc1N1CCCCC1 | n
SMILES | CBX7 AlphaScr
O=C1CN(C(=O)CCC2CCCCC2)C(c2ccccc2)c2cc(F)ccc2N1 (stereo not drawn) | n
COc1cccc(-n2ccnc2SCC(=O)Nc2ccccc2F)c1 | n
N#CCCN(CCC#N)S(=O)(=O)c1ccc(C(=O)Nc2nnc(C3CC3)o2)cc1 | 0.00211
O=C(Nc1nnc(-c2cccs2)o1)c1ccc(S(=O)(=O)N2CCCCC2)cc1 | n
COc1ccccc1Nc1cc(C(=O)NC(C)c2ccc3c(c2)OCCO3)c2ccccc2n1 (stereo not drawn) | n
Cc1ccc(C)c(-c2csc(Nc3ccc(Cl)cc3)n2)c1 | n
CCC1CCCCN1C(=O)C1(S(=O)(=O)c2ccc(C)cc2)CC1 (stereo not drawn) | n
Cc1ccccc1-c1nc(CN2CCC(C(=O)NCc3ccc(Cl)cc3)CC2)c(C)o1 | n
CCCCN(CCCC)S(=O)(=O)c1ccc(C(=O)Nc2nnc(-c3ccc(Cl)s3)o2)cc1 | n
COc1cc(OC)cc(-c2nnc(NC(=O)c3ccc(S(=O)(=O)N(C)C)cc3)o2)c1 | n
COc1ccc(CNC(=O)CC2Oc3ccc(Cl)cc3NC2=O)cc1 (stereo not drawn) | n
Nc1ccc(-c2ccc(-c3cnc4ccccc4n3)cc2)cc1 | 0.15
CCc1cccc(NC(=O)CCc2c(C)nc3cc(-c4cc(OC)cc(OC)c4)nn3c2C)c1 | n
Cc1ccc([N+](=O)[O-])cc1-c1[nH]c(-c2ccccc2F)nc1-c1ccccc1 | 0.47
Cc1ccc(NC(=O)C2(N(C(=O)c3ccc(-n4cnnn4)cc3)c3ccc(C)cc3)CCCCC2)cc1 | n
O=C(CSCc1cnn(-c2ccccc2)c1-n1cccc1)NCCc1ccc(Cl)cc1 | n
COc1ccc(CN2C(=O)c3cccnc3C2Nc2cc(Cl)ccc2C)cc1 (stereo not drawn) | n
CC(C)CN(CC(C)C)S(=O)(=O)c1ccc(C(=O)Nc2nnc(C3CC3)o2)cc1 | 0.0062
Cc1c(NC(=O)c2cc3ccccc3o2)cccc1-c1nc2cc(Cl)ccc2o1 | n
CCOc1ccc(C(=O)Nc2ccc(S(=O)(=O)Nc3cc(OC)nc(OC)n3)cc2)cc1 | n
COc1cccc(Nc2nc(-c3ccc(-c4ccccc4)cc3)cs2)c1 | n
Oc1ccc(Nc2nc(-c3ccccn3)cs2)cc1 | 0.00138
COc1ccccc1NC(=O)C1CC2c3ccccc3C1c1ccccc12 (stereo not drawn) | n
C=CCc1cc(C)ccc1OCC(O)CN1CCN(c2ccccc2)CC1 (stereo not drawn) | 0.38
COC(=O)c1[nH]nc(C(=O)N2CCOCC2)c1C(=O)c1ccccc1 | n
SMILES | CBX7 AlphaScr
Cc1ccc(-c2nc3ncccn3c2NC2CCCC2)cc1 | n
COCc1nnc(NC(=O)c2ccc(S(=O)(=O)N3CC(C)CC(C)C3)cc2)o1 (stereo not drawn) | n
COc1ccc(-c2nnc(Nc3cccc(O)c3)c3ccccc23)cc1 | 0.43
Cc1cccc(C)c1Nc1c(-c2ccccn2)nc2ccc(Cl)cn12 | n
Cc1cccc(CN2C(=O)CSc3ccc(C(=O)NC4CCCCC4C)cc32)c1 (stereo not drawn) | n
CCOC(=O)N1CCc2c(sc(NCc3cccs3)c2C(=O)Nc2ccc(OC)cc2OC)C1 | n
CCOc1ccc(-c2nnc(Nc3ccc(O)cc3)c3ccccc23)cc1 | n
CC1CCN(c2oc(-c3ccccc3)nc2C#N)CC1 | 0.412

Bioassay records: PubChem, Bradner/Qi Labs at DFCI
